Screening data (PubChem)
An excerpt weighted towards active compounds, which were near 21% of everything screened.
DRD3 agonist: qHTS of D3 Dopamine Receptor Agonist: qHTS. max activation, %. D3R DiscoveRx beta-arrestin cells, luminescence, 90 min. D(3) dopamine receptor (Homo sapiens), P35462. 410,000 compounds, 0.58% hits; in the data active = max activation above about 30%; note: 0% is about no effect
Target sequence (P35462 whole entry, looked up): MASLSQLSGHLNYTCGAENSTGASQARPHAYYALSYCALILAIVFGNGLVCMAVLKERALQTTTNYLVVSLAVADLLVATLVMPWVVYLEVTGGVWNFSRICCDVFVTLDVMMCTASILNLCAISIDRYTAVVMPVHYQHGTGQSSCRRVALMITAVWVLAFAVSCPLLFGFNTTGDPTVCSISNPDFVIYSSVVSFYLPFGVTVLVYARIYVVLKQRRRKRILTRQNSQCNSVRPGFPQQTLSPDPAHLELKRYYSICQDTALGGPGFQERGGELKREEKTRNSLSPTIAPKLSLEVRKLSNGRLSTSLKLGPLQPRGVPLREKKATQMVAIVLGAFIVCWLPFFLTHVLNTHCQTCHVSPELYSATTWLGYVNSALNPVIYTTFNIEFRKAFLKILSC
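Cells at 1500/well, incubated overnight, then treated with pinned compounds (dopamine as control) for 90 min at 37 degrees C. DiscoveRx reagent added for 30 - 60 minutes at room temperature; luminescence read.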
ClpP mod: qHTS Assay for Activators of ClpP; 340,000 compounds, 1.9% hits; purified B. subtilis ClpP, FRET peptide cleavage, 20 min; ATP-dependent Clp protease proteolytic subunit (Bacillus subtilis (strain 168)), P80244; Potency, µM (titrated, usually from 57.5 µM), for the others: at the top dose activity change, negative = active; active = well fitted falling curve with a large enough effect; inconclusive = small, poorly fitted or top-dose-only effect; inactive = no such curve, though single readings can be large or run the other way; note: potency is the fitted concentration of half-maximal effect; the source files actives as falling curves though it sought activators and does not explain the sign; nearly all actives have a fitted effect of over 65% in size
Target sequence (P80244 whole entry, looked up): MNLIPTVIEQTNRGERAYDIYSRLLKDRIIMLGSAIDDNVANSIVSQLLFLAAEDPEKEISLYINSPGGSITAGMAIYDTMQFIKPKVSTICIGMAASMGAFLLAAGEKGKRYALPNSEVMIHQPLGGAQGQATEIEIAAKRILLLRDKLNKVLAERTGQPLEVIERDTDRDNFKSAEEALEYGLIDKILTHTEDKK
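ClpP 10 microg/mL final, pH 8 Tris/KCl buffer with BSA, glycerol, Tween-20; compound pinned in; FRET-FV substrate; RT 20 min; Ex320/Em430; ΔFRET vs ADEP 5.8 microM, DMSO, no enzyme.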
DT40 TDP1 no CPT: qHTS for Inhibitors of human tyrosyl-DNA phosphodiesterase 1 (TDP1): qHTS in cells in absence of CPT | 420,000 compounds, 15% hits | Potency, µM (top dose mostly 46.2 µM), inactives show at the top dose activity change, negative = growth inhibition, hits mostly inhibitors | DT40 Tdp1-/- hTDP1 cells, no CPT, ATP luminescence, 48 h; note: potency is the fitted concentration of half-maximal effect; % is set by controls: 0 for no effect and ±100 for the full control effect; nearly all actives have a fitted effect of over 55% in size
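Camptothecin absent (DMSO only). Human TDP1-complemented DT40 knockout cells, 400 cells/well, 37 °C for minimum 48 hr; ATP measured via CellTiter-Glo, 30 min dark incubation, luminescence.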
D3 antag: qHTS of D3 Dopamine Receptor Antagonist: qHTS; D3R cells, DiscoveRx beta-arrestin luminescence, antagonist mode; active compounds read low; D(3) dopamine receptor (Homo sapiens), P35462; AID 652054, 2013; max response, negative = inhibition, %; 360,000 compounds, 2.5% hits; in the data active = max response below about -50%; inconclusive = no clear call, values can overlap the other calls; note: % is set by controls: 0 for no effect and ±100 for the full control effect
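Cells expressing the human receptor were seeded at 1500 cells/well, incubated overnight at 37 degrees C in 5% CO2, then exposed to library compounds with dopamine controls for 90 minutes at 37 degrees C before luminescent detection.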
IL1B secr inh: qHTS for Inhibitors of Inflammasome Signaling: IL-1-beta AlphaLISA Primary Screen; AID 743279, 2014; 360,000 compounds, 4.7% hits; activity change, % at 57.5 µM; THP-1 LPS/ATP IL-1B secretion, AlphaLISA, 16 h; active compounds read low; in the data active = activity change below about -50%; inconclusive = mostly about -30% to -49%; note: % is set by controls: 0 for no effect and ±100 for the full control effect
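THP-1 cells pretreated 1 hr with compounds (up to 57.5 uM final), then stimulated with LPS (250 ng/mL final) plus ATP (1.25 mM final); secreted IL-1B measured by AlphaLISA after 16 hr, decreased signal indicating inhibition.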
TDP1 cell CPT: qHTS for Inhibitors of human tyrosyl-DNA phosphodiesterase 1 (TDP1): qHTS in cells in presence of CPT. chicken DT40 Tdp1-/-;hTDP1 cells + 20 nM CPT, ATP luminescence, 48 h. Potency, µM (titrated, usually from 46.2 µM), inactives show top-dose activity change, negative = growth inhibition, usual class: inhibitors. 420,000 compounds, 12% hits; note: potency is the fitted concentration of half-maximal effect; % is set by controls: 0 for no effect and ±100 for the full control effect; nearly all actives have a fitted effect of over 55% in size
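Chicken DT40 Tdp1-/- cells complemented with human TDP1, 400 cells/well, exposed to compounds plus 20 nM camptothecin for at least 48 h at 37 C; viability read as ATP content by CellTiter-Glo luminescence.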
The depositor's hits bear a star; ? = inconclusive; . = no result given; [ ] = another dose, or the depositor's remark. Unless noted, calls come from the whole dose curve; as a rule, active = well fitted inhibition curve with a large enough effect; inconclusive = small, poorly fitted or top-dose-only effect; inactive = flat fitted curve, though single readings scatter.

SMILES	DRD3 agonist	ClpP mod	DT40 TDP1 no CPT	D3 antag	IL1B secr inh	TDP1 cell CPT
COC(=O)C1=C(C)N(Cc2ccccc2)C(=O)N[C@H]1c1ccc(Br)cc1	6.3	0.1%	6.6%	0.2	-54.2*	2.3%
Cc1ccc(CN2CCN(/N=C\C(Br)=C\c3ccccc3)CC2)cc1	-12.6	.	8.2µM*	-22.1	-78.0*	2.59µM*
COc1ccc(CNC(=O)C2Cc3c(-c4cccc(F)c4)ccnc3O2)cc1OC (centres undefined)	5.1	-1.9%	?	-16.6	-11.1	8.2µM*
CSc1ccc(CNC(=O)C2CCCN(S(=O)(=O)N(C)c3ccc(F)cc3)C2)cc1 (centres undefined)	6.2	0.1%	20.6µM*	.	.	23.1µM*
COc1ccc(CNC(=O)Cn2cccc2C(=O)c2ccccc2)cc1	4.2	0.1%	19.8%	-4.8	2.2	-22.4%
COc1ccc(N(Cc2cccs2)C(=O)c2ccc(OC)c(Cl)c2)cc1	-22.7	-3.6%	?	.	.	?
CC(C)(C)C(=O)Nc1cccc(C(=O)c2cccc(NC(=O)C(C)(C)C)c2)c1	3.0	1.1%	8.2µM*	-1.7	-1.3	?
CCc1ccc(N=C2NC(=O)CC(C(=O)Nc3ccc(OC)cc3)S2)cc1 (centres undefined)	-16.7	0.6%	-16.8%	.	.	-28.2%
CCOC(=O)c1c(-c2ccccc2)csc1NC(=O)c1ccc(N2C(=O)CCC2=O)cc1	57.4*	?	-24.9%	35.5	-4.1	-16.6%
Cc1ccc(C(=O)N2CCN(Cc3ccc4c(c3)OCO4)CC2)cc1C	-24.6	0.0%	-24.1%	-62.5*	?	-23.0%
Cc1ccc(C(=O)O/N=C(\N)c2cccc([N+](=O)[O-])c2)cc1	-22.2	1.1%	-15.4%	-10.3	1.2	-29.6%
N=C(N)SCc1ccc(Cl)c2ccccc12	1.1	0.8%	?	0.3	-101.1*	?
Nc1ccc(/C=C/c2ccc(N)cc2S(=O)(=O)O)c(S(=O)(=O)O)c1	7.2	.	-16.6%	.	.	-1.3%
Cc1ccc(C(=O)O/N=C(\N)c2cccnc2)cc1[N+](=O)[O-]	8.5	.	-2.9%	1.0	-2.3	12.6%
Cc1ccc(S(=O)(=O)NCc2ccccc2)cc1C(=O)N1CCCCC1	0.7	-0.9%	2.2%	1.4	2.7	-6.5%
CCOc1ccccc1NC(=O)/C(C#N)=C/c1c(C)nn(-c2ccccc2)c1Cl	2.1	1.0%	?	24.5	-50.8*	?
CCOc1ccc(NC(=O)CCNC(=O)Cn2ccc3ccccc3c2=O)cc1	7.8	31.6µM*	-5.0%	9.1	-0.2	3.6%
Cc1ccccc1S(=O)(=O)Cc1ccc(C(=O)NCCN(Cc2ccccc2)C(C)C)o1	-20.2	.	16.4µM*	?	-4.8	?
Cc1cc(C(=O)NCC2CCC3(CCN(Cc4ccc(F)cc4)CC3)O2)n(C)n1 (centres undefined)	.	.	?	.	.	-4.0%[9.04 µM]
Cc1nn(C)cc1S(=O)(=O)N1CCN(c2ccccc2)CC1	-5.5	-0.7%	1.9%	-22.9	21.8	-1.6%
O=C(NCCNC(=O)c1cc(OCC(F)(F)F)ccc1OCC(F)(F)F)Nc1ccc(Cl)cc1	10.0	-3.9%	7.4%	18.3	-5.7	-18.0%
COc1ccc(CC(=O)NCCc2sc(-c3cccc(F)c3)nc2C)cc1	20.8	-10.2%	?	.	.	-27.0%
CCOc1ccccc1NC(=O)CSc1cc(=O)n(CC)c2ccccc12	1.4	-23.5%	?	.	.	?
Cc1ccc(N(C(=O)CCC(=O)Nc2cc(C)on2)C(C(=O)NC2CCCC2)c2ccccc2)cc1 (centres undefined)	-4.8	0.7%	-19.4%	-7.0	-20.5	-25.8%
Cc1onc(-c2ccccc2Cl)c1C(=O)Nc1nc2ccc(S(C)(=O)=O)cc2s1	-0.2	-9.3%	9.2µM*	-22.0	-1.6	8.2µM*
SMILES	DRD3 agonist	ClpP mod	DT40 TDP1 no CPT	D3 antag	IL1B secr inh	TDP1 cell CPT
COc1cc(OC)c(NS(=O)(=O)c2c(C(=O)N3CCCCCC3)c(C)n(C)c2C)cc1Cl	2.4	0.0%	20.6µM*	.	.	?
CCCCn1c(=O)nc2n(-c3ccc(Br)cc3)c3ccccc3cc-2c1=O	-3.0	-30.0%	.	.	.	.
CCCC(=O)N1CCN(c2nc3c(OC)ccc(Cl)c3s2)CC1	6.8	1.9%	-8.2%	28.4	?	?
CC1O[C@@H](OC2C(COC3OC(CO)C(O)[C@H](O)C3O)OC(OC3CC[C@]4(C)C(CC[C@@]5(C)[C@@H]4CC=C4[C@@H]6CC(C)(C)CC[C@]6(CO)C(O)C[C@]45C)C3(C)C)C(O)C2O)C(O)C(O)C1O (some centres undefined)	4.4	1.2%	6.6%	-2.5	9.3	13.0%
Cc1ccc(N(C)S(=O)(=O)c2ccc3[nH]cc(C(=O)O)c(=O)c3c2)cc1C	11.7	-6.1%	-14.6%	.	.	-0.7%
COc1ccc(CC(=O)NC2CCN(CC(=O)N3CCCc4ccccc43)CC2)cc1OC	-29.6	-2.7%	3.66µM*	-21.2	29.7	-22.0%
CN(CC(=O)Nc1ccc(Cl)c(Cl)c1)CC(=O)N1CCCCCC1	0.7	-0.7%	25.9µM*	16.0	-14.7	?
CCc1ccccc1NC(=O)Cn1nnc(C(=O)NCc2cccc(OC)c2)c1N	3.1	-1.0%	?	-2.1	17.9	?
CCCCNC(=O)C[C@@H]1C[C@@]2(C(=O)OCC)CCCC=C2N(Cc2ccccc2)C1=O	-0.9	2.8%	?	-0.3	?	?
O=S(=O)(Nc1ccccc1)c1ccc(-c2cnc(C3CC3)o2)cc1	-4.9	-2.5%	2.31µM*	6.4	9.5	3.66µM*
Cc1csc(N(C(=O)c2cccc(S(=O)(=O)N3CCCC3)c2)c2ccccc2)n1	7.0	0.7%	18.4µM*	0.0	7.6	20.6µM*
Cc1nc2ccccc2c(=O)n1CCCO	-6.2	-0.8%	-5.1%	-9.8	-11.6	-17.6%
CN(C(=O)C(=O)Nc1ccc2nc3n(c(=O)c2c1)CCCCC3)c1cccc(C(F)(F)F)c1	1.7	-2.2%	-0.7%	.	.	4.0%
Cc1ccc(C(=O)N/C(=C\c2ccc(Br)cc2)c2nc(=S)[nH][nH]2)cc1	6.0	-1.1%	?	-5.0	-78.9*	?
COc1cc(OC)c(OC)cc1/C=C/c1nc2cc3ccccc3cc2c(=O)n1-c1ccccc1Br	6.9	-1.0%	?	.	.	?
